This note sets out measurements from publication PMC4336329 (PLoS ONE, 2015).

The whole screen tested about 310,000 compounds, of which about 2,200 (0.71%) showed an effect of 50% or more. The effect is printed as a negative number. The sample holds strong results, similar compounds and a random draw of the others, so the mix is not that of the screen.

The assay deals with human ether-à-go-go-related gene (hERG) potassium channel (human, UniProt Q12809). Kind of assay: primary screen, population patch clamp on CHO cells stably expressing hERG; higher = less effect of the substance.
human ether-à-go-go-related gene (hERG) potassium channel, sequence (Q12809 whole entry, looked up): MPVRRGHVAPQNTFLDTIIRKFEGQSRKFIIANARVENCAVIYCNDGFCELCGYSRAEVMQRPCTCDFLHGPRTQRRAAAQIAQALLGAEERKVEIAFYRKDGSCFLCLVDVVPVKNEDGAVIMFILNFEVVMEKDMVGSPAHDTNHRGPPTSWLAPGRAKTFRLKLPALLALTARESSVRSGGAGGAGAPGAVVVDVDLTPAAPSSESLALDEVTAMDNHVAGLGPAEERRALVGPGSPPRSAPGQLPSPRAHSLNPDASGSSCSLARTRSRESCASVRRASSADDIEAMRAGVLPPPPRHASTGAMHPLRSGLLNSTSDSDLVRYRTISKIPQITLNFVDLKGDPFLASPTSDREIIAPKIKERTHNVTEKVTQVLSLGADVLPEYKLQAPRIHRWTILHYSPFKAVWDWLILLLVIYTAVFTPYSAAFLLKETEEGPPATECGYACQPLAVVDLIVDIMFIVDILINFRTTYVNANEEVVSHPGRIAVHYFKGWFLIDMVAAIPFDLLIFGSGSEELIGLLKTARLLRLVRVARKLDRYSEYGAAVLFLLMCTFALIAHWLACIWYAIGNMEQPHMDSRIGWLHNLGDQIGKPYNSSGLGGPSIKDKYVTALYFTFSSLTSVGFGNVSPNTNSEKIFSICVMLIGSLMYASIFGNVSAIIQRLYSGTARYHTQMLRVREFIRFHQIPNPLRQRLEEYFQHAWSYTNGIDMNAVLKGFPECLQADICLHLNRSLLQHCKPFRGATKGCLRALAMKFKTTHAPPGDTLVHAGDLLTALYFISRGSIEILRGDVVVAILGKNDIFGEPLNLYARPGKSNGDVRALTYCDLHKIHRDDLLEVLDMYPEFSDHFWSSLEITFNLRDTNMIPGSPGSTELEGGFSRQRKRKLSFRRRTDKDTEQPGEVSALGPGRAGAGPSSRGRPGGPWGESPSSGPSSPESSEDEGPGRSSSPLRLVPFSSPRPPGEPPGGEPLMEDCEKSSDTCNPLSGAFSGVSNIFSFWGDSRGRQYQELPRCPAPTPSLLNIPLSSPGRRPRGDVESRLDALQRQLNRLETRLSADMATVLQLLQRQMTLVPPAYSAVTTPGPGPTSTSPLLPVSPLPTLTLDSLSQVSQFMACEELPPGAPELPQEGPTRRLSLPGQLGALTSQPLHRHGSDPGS
As to `CCN(CC)C(=O)CN(c1cccc(OC)c1)S(=O)(=O)c1ccc(C)cc1`, the “hERG current change (%, negative = inhibition) at 1uM” value is reported as 13.2%.

`Cc1ccc(C(=O)N/C(=C/c2cccs2)C(=O)N2CCCCC2)cc1`: the “hERG current change (%, negative = inhibition) at 1uM” value is 10.6%.

`Cc1ccc(C(=O)NC(=S)N(C)C2CCCCC2)cc1`: the “hERG current change (%, negative = inhibition) at 1uM” value was 6.79%.

Take `CCOC(=O)N1CCN(c2nc(-c3ccc(Cl)cc3)cs2)CC1`: the “hERG current change (%, negative = inhibition) at 1uM” value is listed as -8.51%.

Turning to `N#Cc1cc2c(nc1SCC(=O)NCc1ccc3c(c1)OCO3)CCCCC2`, the “hERG current change (%, negative = inhibition) at 1uM” value came out at 1.91%.

Regarding `COc1cccc(OCC(=O)NNC(=O)c2cccs2)c1`, the “hERG current change (%, negative = inhibition) at 1uM” value came to 9.89%.

`Cc1ccc(CN2CCN(Cc3ccc(-n4cccn4)cc3C)CC2CCO)cc1` (stereo not shown): the “hERG current change (%, negative = inhibition) at 1uM” value is -83.8%.

Take `Cc1cccn2c(=O)c3cc(C(=O)NCC4CCCO4)c(=N)n(CC4CCCO4)c3nc12` (stereo not shown): the “hERG current change (%, negative = inhibition) at 1uM” value is given as -84.8%.

`COc1ccccc1C(=O)Nc1ccccc1N1CCN(C(=O)c2ccc(Cl)cc2)CC1`: the “hERG current change (%, negative = inhibition) at 1uM” value is listed as -85.2%.

With `COc1cccc(-c2ocnc2C(=O)Nc2ccc(N3CCOCC3)cc2N2CCOCC2)c1`, the “hERG current change (%, negative = inhibition) at 1uM” value came to 15.6%.

For `COc1ccccc1/C=C(/C(=O)OCC(=O)Nc1ccc(N(C)C)cc1)c1ccccc1`, the “hERG current change (%, negative = inhibition) at 1uM” value is reported as 9.09%.

As for `O=S(=O)(NCCc1ccncc1)c1cc(Br)ccc1F`, the “hERG current change (%, negative = inhibition) at 1uM” value came out at 2.96%.

On to `COc1ccc(CN2CCOCCOCCN(Cc3ccc(OC)cc3)CCOCCOCC2)cc1`, for which the “hERG current change (%, negative = inhibition) at 1uM” value is given as -84.1%.

Regarding `CC(=O)Nc1cccc(OCc2c(F)cccc2Cl)c1`, the “hERG current change (%, negative = inhibition) at 1uM” value was 4.98%.

`CC(C)Oc1ccc(N2CC(C(=O)Nc3ccc4c(c3)OCO4)CC2=O)cc1` (stereo not shown): the “hERG current change (%, negative = inhibition) at 1uM” value was 5.88%.

Regarding `CS(=O)(=O)Nc1ccc(C2=NN(C(=O)c3ccco3)C(c3ccc(F)cc3)C2)cc1` (stereo not shown), the “hERG current change (%, negative = inhibition) at 1uM” value is given as -44.7%.

Turning to `CCN(CC)c1ccc(NC(=O)c2cc(OC)cc(OC)c2)c(C)c1`, the “hERG current change (%, negative = inhibition) at 1uM” value is -2.35%.

Consider `C#CCN(N(C)c1ncc(C(F)(F)F)cc1Cl)S(=O)(=O)c1ccc2ccccc2c1`, for which the “hERG current change (%, negative = inhibition) at 1uM” value is given as 14.3%.

Take `Cc1cc(OC(C)C(=O)NCCCn2ccnc2)c2c(C)c(C)c(=O)oc2c1` (stereo not shown): the “hERG current change (%, negative = inhibition) at 1uM” value is -51.6%.

With `COc1ccc(CCNC(=O)c2cc3c(=O)n4cccc(C)c4nc3n(CCCN3CCOCC3)c2=N)cc1`, the “hERG current change (%, negative = inhibition) at 1uM” value is recorded as -85.1%.

`NC(=O)c1ccccc1NC(=O)CN1CCN(Cc2ccc(Cl)cc2Cl)CC1`: the “hERG current change (%, negative = inhibition) at 1uM” value was -75.8%.

As to `CCOc1ccc(N2CC(=O)N/C2=N\c2nc(C)cc(C)n2)cc1`, the “hERG current change (%, negative = inhibition) at 1uM” value is recorded as -2.01%.

For `COc1ccc(NC(=O)NCCCN2CCN(c3cc(C)ccc3C)CC2)cc1`, the “hERG current change (%, negative = inhibition) at 1uM” value was -80.4%.

On to `C[N+](C)(C)CCCCCCCCCC[N+](C)(C)C.[Br-]`, for which the “hERG current change (%, negative = inhibition) at 1uM” value was 7.97%.

`Cc1ccc(-c2nc3ccccc3c(=O)n2-c2ncccc2C)cc1`: the “hERG current change (%, negative = inhibition) at 1uM” value is 0.712%.

For `COC(=O)c1ccc(CN2CCC(n3nccc3NC(=O)C3CCCC3)CC2)cc1`, the “hERG current change (%, negative = inhibition) at 1uM” value is listed as -26.7%.

`O=C(Nc1ccnn1C1CCN(C2CCCC2)CC1)c1ccccc1Cl`: the “hERG current change (%, negative = inhibition) at 1uM” value is recorded as 6.27%.

With `O=C(Cn1nc(C(F)F)cc1C1CC1)NCCC1=CCCCC1`, the “hERG current change (%, negative = inhibition) at 1uM” value was 9.48%.

Regarding `CC(=O)c1ccc(NC(=O)Cc2ccsc2)cc1`, the “hERG current change (%, negative = inhibition) at 1uM” value is reported as 14.1%.

Regarding `CCC(=O)c1ccc(OCC(O)Cn2nc(C)cc2C)cc1` (stereo not shown), the “hERG current change (%, negative = inhibition) at 1uM” value is given as 7.89%.

For the compound `O=C(CCC(=O)Nc1ccccc1)NNC(=O)CCc1ccccc1`, the “hERG current change (%, negative = inhibition) at 1uM” value is on record as 13.6%.

Regarding `C=CCn1c(=N)c(C(=O)NCCCOC)cc2c(=O)n3ccccc3nc21`, the “hERG current change (%, negative = inhibition) at 1uM” value is listed as -22.3%.

With `Cc1c(Cl)cccc1NC(=O)COc1ccc(S(=O)(=O)N2CCOCC2)cc1`, the “hERG current change (%, negative = inhibition) at 1uM” value was 3.86%.

With `CCCCCCC(O)(CCN1CCCCC1)c1ccccc1.Cl` (stereo not shown), the “hERG current change (%, negative = inhibition) at 1uM” value was -17.1%.

As to `O=C(Nc1ccnn1C1CCN(Cc2ccccn2)CC1)c1cccc(F)c1`, the “hERG current change (%, negative = inhibition) at 1uM” value is 6.56%.

`CNc1nnc(SCC(=O)N2c3ccccc3NC(=O)CC2C)s1` (stereo not shown): the “hERG current change (%, negative = inhibition) at 1uM” value is on record as 6.91%.

Consider `Cl.N=c1n(CCN2CCCC2)c2ccccc2n1CC(O)c1ccc(Cl)c(Cl)c1` (stereo not shown), for which the “hERG current change (%, negative = inhibition) at 1uM” value is on record as -33.2%.

On to `CCSc1ccccc1C(=O)N1CCN(c2ccc([N+](=O)[O-])cc2)CC1`, for which the “hERG current change (%, negative = inhibition) at 1uM” value is listed as -41%.

Turning to `CN(C)S(=O)(=O)N1CCN(c2cc(Cl)ccc2Cl)CC1`, the “hERG current change (%, negative = inhibition) at 1uM” value was 16.5%.

As to `CN(/N=C/c1ccc(Cl)cc1)c1ncc(Cl)cc1C(F)(F)F`, the “hERG current change (%, negative = inhibition) at 1uM” value is 14.6%.

For the compound `CCCCn1cnc2c(c(-c3ccccc3)c(-c3ccccc3)n2Cc2ccco2)c1=N`, the “hERG current change (%, negative = inhibition) at 1uM” value came out at -45.6%.

Take `Cc1ccc(S(=O)(=O)N2CCN(c3ccccc3)CC2)cc1C`: the “hERG current change (%, negative = inhibition) at 1uM” value was 12.5%.

Consider `CCn1c(/C=C/N(C(C)=O)c2ccccc2)[n+](CC)c2ccc(Cl)cc21.[I-]`, for which the “hERG current change (%, negative = inhibition) at 1uM” value was 5.77%.
